Experimental data as given in PubChem BioAssay AID912 (National Center for Advancing Translational Sciences (NCATS), 2007).
Values joined by “and” are separate entries in the source; they are usually repeats but may differ in a detail not shown here. Equal values may be shown once. Screen size: about 70,000 compounds; about 470 (0.67%) were called active. Roughly 18% stayed inconclusive and do not appear here. Calls come from the whole dose curve. The entries come from a sample that favours actives as a whole. A call without a number means that no potency is given here. Some compounds were tested as several samples or in several runs, with calls that do not always agree.

Assay: qHTS Assay for Anthrax Lethal Toxin Internalization; note: nearly all actives have a fitted effect of over 50% in size
Conditions: Cells, FRET ratio (460/530); series mostly up to 40 µM
Potency is the fitted concentration of half-maximal effect.

Row | Compound | activity change, negative = inhibition | Potency
1 | CC(C)CC1(C(=O)NCc2ccccn2)C=CCN1C(=O)c1ccccc1 (stereo unspecified) | inactive | –
2 | CCOC(=O)c1[nH]c2ccc(OC)cc2c1NC(=O)N1CCOCC1 | inactive | –
3 | CCCC[C@@H]1C[C@H]1C(NC(=O)c1ccco1)c1ccc(C(=O)OC)cc1 (stereo partly specified) | inactive | –
4 | O=C(NCCc1ccc2c(c1)OCCO2)c1cc2ccccc2o1 | – | 12.6 µM (active)
5 | CCS(=O)(=O)N(C)[C@@H]1c2cc(C#N)ccc2OC(C)(C)[C@H]1O | inactive | –
6 | Cc1ncc(CC(=O)n2cc(C(=O)c3cc(Cl)ccc3O)cn2)s1 | inactive | –
7 | O=C(NCCc1ccc(Cl)cc1)C1CC(=O)N(C2CCCCC2)C1 (stereo unspecified) | inactive | –
8 | CCCC(Cl)CCCC(Cl)CCC(Cl)CCC(Cl)CCC(Cl)CCCC(Cl)CCC (stereo unspecified) | inactive | –
9 | CC(=O)OCC1OC(C#CCCCc2ccccc2)C=CC1OC(C)=O (stereo unspecified) | -3.55% [at 8 µM] (inactive) | –
10 | CO[C@H]1COC(=O)C/C=C\[C@H](C)COC(=O)[C@@H](OCc2ccccc2)/C=C\[C@@H]1C | -13% [at 1.6 µM] (inactive) | –
11 | COc1ccc(COC(=O)N/N=C2/C[C@@H](O)[C@@H](O)[C@@H]3[C@@H]4C(=O)N([C@@H](C)c5ccccc5)C(=O)[C@H]4CC[C@@H]23)cc1 | -0.559% [at 8 µM] (inactive) | –
12 | COc1cccc([C@H](O)Cn2cc(-c3ccc(CON=C(C)C)cc3)nn2)c1 | -1.91% [at 8 µM] (inactive) | –
13 | Cc1ccc(Br)cc1 | inactive | –
14 | CO[C@@H]1COC(=O)[C@H](Cc2ccccc2)NC(=O)C/C=C\[C@@H](C)[C@H](OC)COC(=O)[C@@H](C)NC(=O)C/C=C\[C@H]1C | 5.09% [at 1.6 µM] (inactive) and -1.18% [at 8 µM] (inactive) | –
15 | CS(=O)(=O)N1CCC2(CC1)CN(c1ccncc1)C2 | inactive | –
16 | FC(F)(F)c1ccccc1-c1cc(NCc2ccccc2)ncn1 | inactive | –
17 | CCC[C@@H]1C[C@@]1(CCC)C(NC(=O)c1ccc(-c2ccccc2)cc1)c1cccc(Cl)c1 (stereo partly specified) | inactive | –
18 | C=C1c2cc(CC)ccc2NC(=O)N1c1ccc(C)cc1 | – | 10 µM (active)
19 | COC(=O)C1(Cc2ccccc2)C=C2C(=C(C)C(=O)C2C)CN1 (stereo unspecified) | inactive | –
20 | CN1CCN(CCCNC(=O)c2cc3c(=O)oc4ccccc4c3s2)CC1 | inactive | –
21 | CCOC(=O)c1sc(NC(=O)C(CC)Sc2nccn2C)nc1C (stereo unspecified) | inactive | –
22 | CC[C@]1(C)CC(=O)NC1=O | inactive | –
23 | Cc1cccc(C(=O)O)c1 | inactive | –
24 | Cc1c(NC(=O)Nc2ccccc2Cl)sc(=S)n1C | inactive | –

Row | Compound | activity change, negative = inhibition | Potency
25 | NCCCNCCCCN(CCCN)/[N+]([O-])=N/O | inactive | –
26 | CCCCCCN(C(=O)CCCCCN1C(=O)NC(c2ccc(C(F)(F)F)cc2)C(C(=O)OCc2ccccc2)=C1C)C(C(=O)NCCCC)c1ccc(OCC(=O)OC)c(C(=O)OC)c1 (stereo unspecified) | inactive | –
27 | Cc1ccccc1OCC(=O)Nc1ccc(N2CCN(C(=O)C(C)C)CC2)c(Cl)c1 | – | 12.6 µM (active)
28 | Cc1cc(C)cc(C#CC2C=CC(Oc3ccc(C4CCCC4)cc3)C(CO)O2)c1 (stereo unspecified) | -16.6% [at 8 µM] (inactive) | –
29 | CC(C)[C@@H](CC(=O)N[C@@H]1CCNC[C@H]1C(=O)N[C@H](CC(=O)N[C@@H](CCC(=O)O)CC(=O)O)Cc1ccccc1)NC(=O)C[C@H](CO)NC(=O)[C@@H]1CNCC[C@H]1N | inactive | –
30 | CN(C)CCSS(=O)(=O)O | -2.2% [at 8 µM] (inactive) | –
31 | CC(=O)c1c(O)c(C)c(O)c(Cc2c(O)c3c(c(C(=O)/C=C\c4ccccc4)c2O)OC(C)(C)C=C3)c1O | – | 15.8 µM (active)
32 | CC(=O)N1[C@H](C)C=C[C@]1(Cc1ccccc1)C(=O)NCc1ccccn1 | inactive | –
33 | CCCn1c(C)nc2c(NCCCCN(CC)CC)nc(C)nc21 | inactive | –
34 | COc1ccc(N)c(C)c1 | inactive | –
35 | O=C(Nc1ccncc1)c1cc2ccccc2o1 | inactive | –
36 | CN1[C@@H]2CC[C@H]1CC(OC(=O)c1cc(Cl)cc(Cl)c1)C2 (stereo partly specified) | – | inactive and 15.8 µM (active)
37 | Cc1nc2ccccc2c2oc(C(=O)NCCCN3CCC(C)CC3)cc12 | – | 5.01 µM (active)
38 | C#CCC(C(=O)OC)(C(=O)OC)C(C[N+](=O)[O-])c1ccccc1 (stereo unspecified) | 2.17% [at 8 µM] (inactive) | –
39 | Cc1cc(C(=O)O)ccc1[N+](=O)[O-] | inactive | –
40 | COc1ccc(/C=C/NC(=O)Cc2ccc(OC)c(OC)c2)cc1 | -11.3% [at 8 µM] (inactive) | –
41 | CC1CCCC(C)N1CCCNC(=O)c1cc2c(=O)n(C)c3ccccc3c2n1C (stereo unspecified) | – | 3.98 µM (active)
42 | CC(C)CO | inactive | –
43 | COc1ccc2[nH]cc(CCNc3ncnc4ccc(-c5ccc(C(=O)N(C)C)cc5)cc34)c2c1 | inactive | –
44 | CCCOC(=O)Nc1ccccc1C(N)=O | inactive | –
45 | N#Cc1cccc(-c2nc3cnc(N4CCNCC4)nc3n(C3CC3)c2=O)c1 | inactive | –
46 | C[C@]1(C(=O)NCCc2c[nH]c3ccccc23)C=C[C@@H](Cc2ccccc2)N1C(=O)c1ccccc1 | inactive | –
47 | Cc1sc2c(c1C)c(=O)n(-c1ccccc1)c1nncn21 | inactive | –
48 | O=C(Nc1ccccc1-c1nnn(CC(=O)N2CCN(c3ccccc3)CC2)n1)c1cccs1 | inactive | –

Row | Compound | activity change, negative = inhibition | Potency
49 | C=CCOC(=O)c1ccccc1C(=O)OCC=C | inactive | –
50 | CCOC(=O)c1nc(N)sc1C(=O)OCC | inactive | –
51 | CC(C)CN1CCc2nc(-c3ccccc3)c3c(c2C1)COC(C)C3 (stereo unspecified) | -16% [at 8 µM] (inactive) | –
52 | CS(=O)(=O)N1CCC2(CC1)CN(Cc1ccccc1)C2 | inactive | –
53 | COCCn1c(=O)c(C)nc2cnc(N(C)C)nc21 | inactive | –
54 | Cc1nn(Cc2ccc(Cl)c(Cl)c2)c(C)c1NC(=O)c1cc(C2CC2)on1 | inactive | –
55 | CC(C)(C)[Si](OCC[C@@H]1C[C@@]1(C)[C@@H](NP(=O)(c1ccccc1)c1ccccc1)c1ccccc1)(c1ccccc1)c1ccccc1 | inactive | –
56 | O=C(Cl)c1ccc([N+](=O)[O-])cc1 | inactive | –
57 | CC(C(=O)O)N1C(=O)c2cccc3cccc1c23 (stereo unspecified) | inactive | –
58 | CC(=O)Oc1ccccc1C(=O)Nc1ncc([N+](=O)[O-])s1 | – | 1.26 µM (active)
59 | CC(C)CO/N=C1/C[C@@H](O)[C@@H](O)[C@@H]2[C@@H]3C(=O)N(C[C@@H]4CCCO4)C(=O)[C@H]3CC[C@@H]12 | 0.14% [at 8 µM] (inactive) | –
60 | CN=C1SC(C(=O)O)CC(=O)N1C (stereo unspecified) | inactive | –
61 | CCCCCCCCCCCC(=O)O[C@H](CC(=O)O)C[N+](C)(C)C | inactive | –
62 | COC(=O)C(C(=O)OC)[C@@H]1CCCC(=O)C1 | 8.84% [at 8 µM] (inactive) | –
63 | CC(=O)CC(C)C | inactive | –
64 | O=Cc1c(Cl)cccc1Cl | inactive | –
65 | Cc1cc(N2CCCCC2)nc2ccc(Cc3ccc4nc(N5CCCCC5)cc(C)c4c3)cc12 | 3.79% [at 8 µM] (inactive) | –
66 | C[N+](C)(CCCCCC[N+](C)(C)CCCN1C(=O)c2cccc3cccc(c23)C1=O)CCCN1C(=O)c2cccc3cccc(c23)C1=O | inactive | –
67 | CC(C)=CCC/C(C)=C/CO/N=C1/C[C@@H](O)[C@@H](O)[C@@H]2[C@@H]3C(=O)N(C(C)(C)C)C(=O)[C@H]3CC[C@H]12 | 4.39% [at 1.6 µM] (inactive) | –
68 | CCCNC(=O)OC[C@@H]1O[C@H](c2ccccc2)C=C[C@@H]1Oc1ccc(OC)cc1 | -2.83% [at 8 µM] (inactive) | –
69 | O=C(c1ccncc1)N1CCC2(CCN(Cc3cc(C(F)(F)F)cc(C(F)(F)F)c3)CC2)CC1 | inactive | –
70 | C[C@@H](N)[C@@H](C)Cc1ccccc1 | -3.08% [at 8 µM] (inactive) | –
71 | Cn1c(=O)c(C(=O)Nc2ncccn2)c(O)c2ccccc21 | inactive | –
72 | Cn1c(C(=O)N2CCC(C(N)=O)CC2)cc2c(=O)n(C)c3ccccc3c21 | inactive | –

Row | Compound | activity change, negative = inhibition | Potency
73 | Cc1ccccc1S(=O)(=O)Cc1ccc(C(=O)NCCN2CCCCC2C)o1 (stereo unspecified) | inactive | –
74 | O=C(Cl)c1ccccc1[N+](=O)[O-] | inactive | –
75 | CC(=O)Oc1ccc(C(=O)Nc2nccs2)cc1 | inactive | –
76 | Oc1ccc(O)c2c(O)cccc12 | inactive | –
77 | c1ccc(Oc2ccccc2)cc1 | inactive | –
78 | CCCC[C@H]1C(=O)N(c2ccccc2)N(c2ccc(O)cc2)C1=O | -4.13% [at 3.58 µM] (inactive) | –
79 | COc1ccc(N2C(=O)c3cccc4cccc(c34)C2=O)nn1 | – | 7.94 µM (active)
80 | COc1ccc(NC(=O)C2CCCN(S(=O)(=O)c3cccc4cccnc34)C2)cc1 (stereo unspecified) | – | 3.16 µM (active)
81 | Cn1c(=O)n2n(c1=O)[C@H]1[C@H](O)[C@H]3O[C@H]3C(=O)[C@H]1CC2 | 12.4% [at 8 µM] (inactive) | –
82 | Cc1cccc(C(=O)O)c1[N+](=O)[O-] | inactive | –
83 | O=C(O)COc1c(Cl)cc(Cl)c2cccnc12 | 10.5% [at 8 µM] (inactive) | –
84 | COC(=O)NC(c1ccccc1)[C@]1(C(C)=O)CCCC1=O (stereo partly specified) | -2.74% [at 8 µM] (inactive) | –
85 | CC(C)C[C@H](NC(=O)NCCc1ccc(Cl)cc1)C(=O)O | inactive | –
86 | COc1ccc2c(=O)cc(-c3ccccc3)oc2c1O | inactive | –
87 | O=C1C[C@@H](O)[C@@H](O)[C@H]2[C@@H]3C(=O)N(Cc4ccc5c(c4)OCO5)C(=O)[C@@H]3CC[C@H]12 | 3.37% [at 8 µM] (inactive) and -9.87% [at 8 µM] (inactive) | –
88 | c1cncc(-c2nc(N3CCNCC3)c3ccccc3n2)c1 | inactive | –
89 | COc1ccc(-c2oc3cc(OC)ccc3c2C(=O)c2ccc(C#N)cc2)cc1 | inactive | –
90 | CO[C@H]1COC(=O)[C@@H](OCc2ccccc2)/C=C\[C@H](C)[C@@H](OC)COC(=O)[C@H](OCc2ccccc2)/C=C\[C@@H]1C | -4.42% [at 8 µM] (inactive) | –
91 | CCOC(=O)[C@]1(C(/C=C/c2ccco2)NC(=O)OC)CCCC1=O (stereo partly specified) | -10.5% [at 8 µM] (inactive) | –
92 | C/C(CCN1CCCCc2nc(C)c(C)cc21)=N\O[C@@H](C)c1cn([C@@H]2COC[C@@H]2O)nn1 | 16% [at 8 µM] (inactive) | –
93 | CCn1c(CNC(=O)c2ccc(OC)c(OC)c2)nnc1SCC(=O)Nc1ccccc1 | inactive | –
94 | O=C(COc1ccc2oc3c(c2c1)CCCC3)Nc1ccccn1 | inactive | –
95 | CO[C@H]1COC(=O)[C@@H](C)NC(=O)C/C=C\[C@@H](C)[C@H](OC)COC(=O)C/C=C\[C@@H]1C | 5.17% [at 8 µM] (inactive) | –
96 | Cc1ccnc(N)c1 | inactive | –
